# An excerpt weighted towards active compounds, which were near 12% of everything screened.
# JMJD2A Tudor inh: qHTS Assay for Inhibitors of JMJD2A-Tudor Domain. Lysine-specific demethylase 4A (Homo sapiens), O75164. Potency, µM (series often up to 114 µM), inactives show at the top dose activity change, negative = inhibition, hits mostly inhibitors. AlphaScreen JMJD2A-Tudor / H3K4me3 peptide binding. AID 504339, 2011. 4.4% of 390,000 active; note: % is set by controls: 0 for no effect and ±100 for the full control effect; nearly all actives have a fitted effect of over 50% in size
# Target sequence (O75164 whole entry, looked up, the tested form may be a part): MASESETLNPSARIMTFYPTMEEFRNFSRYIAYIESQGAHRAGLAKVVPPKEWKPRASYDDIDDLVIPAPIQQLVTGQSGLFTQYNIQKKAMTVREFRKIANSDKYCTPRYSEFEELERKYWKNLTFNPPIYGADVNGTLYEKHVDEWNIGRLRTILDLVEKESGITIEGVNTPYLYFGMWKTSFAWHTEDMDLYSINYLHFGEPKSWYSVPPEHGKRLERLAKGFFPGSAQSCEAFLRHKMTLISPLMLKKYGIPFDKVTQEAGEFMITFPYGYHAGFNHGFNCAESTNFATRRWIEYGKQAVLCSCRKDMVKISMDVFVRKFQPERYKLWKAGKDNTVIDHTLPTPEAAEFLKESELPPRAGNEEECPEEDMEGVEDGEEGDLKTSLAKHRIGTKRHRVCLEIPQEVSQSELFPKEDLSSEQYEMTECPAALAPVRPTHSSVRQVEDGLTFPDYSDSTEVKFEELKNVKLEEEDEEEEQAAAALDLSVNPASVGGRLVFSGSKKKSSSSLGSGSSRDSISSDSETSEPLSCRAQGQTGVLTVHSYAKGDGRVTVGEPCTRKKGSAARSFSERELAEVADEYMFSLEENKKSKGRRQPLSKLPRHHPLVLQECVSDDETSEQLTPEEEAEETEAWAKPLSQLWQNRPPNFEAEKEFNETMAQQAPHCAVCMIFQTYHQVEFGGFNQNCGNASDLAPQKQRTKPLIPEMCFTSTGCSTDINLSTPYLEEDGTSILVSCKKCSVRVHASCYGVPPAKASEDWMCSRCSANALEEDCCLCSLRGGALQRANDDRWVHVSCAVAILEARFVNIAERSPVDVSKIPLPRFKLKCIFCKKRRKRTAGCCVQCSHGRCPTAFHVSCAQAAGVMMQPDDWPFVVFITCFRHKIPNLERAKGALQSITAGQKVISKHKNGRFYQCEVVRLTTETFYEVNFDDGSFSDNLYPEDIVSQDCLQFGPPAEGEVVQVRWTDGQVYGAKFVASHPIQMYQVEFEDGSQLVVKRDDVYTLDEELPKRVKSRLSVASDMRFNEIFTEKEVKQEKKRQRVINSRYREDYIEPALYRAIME
# BAZ2B inh: qHTS Assay for Inhibitors of BAZ2B; Potency, µM (series often up to 114 µM), inactives show top-dose activity change, negative = inhibition, usual class: inhibitors; 4.4% of 360,000 active; AlphaScreen BAZ2B-H3K14Ac peptide displacement; AID 504333, 2011; note: % is set by controls: 0 for no effect and ±100 for the full control effect; nearly all actives have a fitted effect of over 60% in size
#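 BAZ2B 50 nM plus b-H3(5-23)K14Ac 50 nM, PBS pH 7.4/0.01% Tween-20, 30 min RT; compound added (max 110 uM), 30 min RT; streptavidin donor/Ni-chelate acceptor beads 10 ug/mL final, 20 min dark; AlphaScreen read.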
# HP1b binding inh: HTS for Inhibitors of HP1-beta Chromodomain Interactions with Methylated Histone Tails | AlphaScreen HP1-beta / biotin-H3K9me3 peptide binding | 0.56% of 390,000 active | AID 540317, 2011 | Chromobox protein homolog 1 (Homo sapiens), P83916 | Potency, µM (doses to about 114 µM), without a hit: at the highest dose activity change, negative = inhibition, hits mostly inhibitors; note: nearly all actives have a fitted effect of over 70% in size
#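 AlphaScreen: HP1-beta (50 nM) preformed 30 min with biotin-H3(1-18)K9me3 peptide (50 nM) in PBS pH 7.4, 0.01% Tween-20. Compound added for 30 min at RT, then streptavidin donor/nickel chelate acceptor beads (10 ug/mL) for 30 min.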
# Sfp inh: qHTS Assay for Inhibitors of Bacillus subtilis Sfp phosphopantetheinyl transferase (PPTase); Biochemical Sfp PPTase activity, qHTS; 4'-phosphopantetheinyl transferase ffp (Bacillus subtilis), Q9F4F7; 3.5% of 310,000 active; AID 1490, 2009; Potency, µM, for inactives: largest response in the series, negative = inhibition, actives largely listed as inhibitors;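 note: the enzyme is Sfp with the accession as filed and its product quenches rhodamine fluorescence; 0% = enzyme reaction without inhibitor and -100% = no enzyme wells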
#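 Fluorescence-quenching assay with 15 nM Sfp, 5 uM rhodamine-CoA and 12.5 uM BHQ-2-labelled ybbR peptide in pH 7.6 Hepes/MgCl2 buffer. Enzyme was pre-incubated with compound for 15 min at room temperature. Rate was taken from the 30-min fluorescence change (525/598 nm).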
# G9a inh: qHTS Assay for Inhibitors of Histone Lysine Methyltransferase G9a; 8.8% of 350,000 active; AID 504332, 2011; G9a H3K9 monomethylation, AlphaScreen, 2 h; Histone-lysine N-methyltransferase EHMT2 (Homo sapiens), Q96KQ7; Potency, µM (top dose mostly 102 µM), for inactives: at the top dose activity, negative = inhibition, usual class: inhibitors; note: % is set by controls: 0 for no effect and ±100 for the full control effect; nearly all actives have a fitted effect of over 75% in size
#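 Readings reflect AlphaScreen signal from monomethyl-H3K9 antibody detection. HMT at 20 nM; substrate b-H3K9 500 nM; cofactor SAM 20 uM; 2 h RT reaction; compounds tested as titrations in qHTS with 15 min preincubation.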
# L3MBTL1 block: qHTS Assay for the Inhibitors of L3MBTL1; AlphaScreen L3MBTL1–H3K9me1 peptide binding; Potency, µM (series often up to 57.1 µM), inactives show at the highest dose activity, negative = inhibition, usual class: inhibitors; 0.66% of 230,000 active; note: % is set by controls: 0 for no effect and ±100 for the full control effect; nearly all actives have a fitted effect of over 60% in size
#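 L3MBTL1 50 nM + b-AHA-H3(1-15)K9me1 75 nM, 30 min RT; compound added, 30 min RT; streptavidin donor/Ni-chelate acceptor beads 10 ug/mL each final, 30 min RT dark; AlphaScreen read.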
# Starred values were filed as active, the others as inactive; ? = inconclusive; . = no result given; [ ] = dose if it differs, or a comment. Calls come from the whole dose curve; as a rule, active = well fitted curve in the direction sought with a large enough effect; inconclusive = small, poorly fitted or top-dose-only effect, or another doubt; inactive = no such curve, though single readings can be large; an effect the other way counts as inactive or inconclusive. Potency is the fitted concentration of half-maximal effect.
SMILES,JMJD2A Tudor inh,BAZ2B inh,HP1b binding inh,Sfp inh,G9a inh,L3MBTL1 block
O=C(NCC(c1cccnc1)N1CCc2ccccc2C1)C(=O)Nc1ccccc1F (centres undefined),?,?,-10.0%,.,?,.
COc1ccc(CC(C)N2CCN(c3cccc(C(F)(F)F)c3)CC2)cc1OC (centres undefined),?,?,-2.6%,-0.1%,?,.
CC1(C)Cc2ccccc2C(NNC(=O)c2ccccc2)=N1,5.8%,9.0%,-0.9%,8.5%,-32.1%,.
Cc1nc(/C=[N+](\[O-])C(C)(C)/C=N/O)n(O)c1C,7.94µM*,50.1µM*,24.0%,-20.8%,?,.
Cc1ccc(C(=O)O)cc1NS(=O)(=O)c1ccc2c(c1)oc(=O)n2C,-2.1%,-12.1%,28.5%,9.1%,-1.3%,.
O=C(CSc1nc(-c2ccccc2)cs1)NC(=O)NCc1ccco1,-25.2%,-2.4%,11.7%,?,6.1%[59 µM],4.7%
CCCC(C(=O)O)N1C(=O)/C(=C2\C(=O)N(C)c3ccccc32)SC1=S (centres undefined),?,44.7µM*,-36.6%,-5.6%,20µM*,-0.6%
CN1CCN(c2ccc(S(=O)(=O)N3CCCCC3)cc2NC(=O)/C=C/c2ccc(Cl)c([N+](=O)[O-])c2)CC1,44.7µM*,?,?,.,35.5µM*,-15.7%
CCOc1ccccc1-n1nnnc1SCC(=O)NC(=O)Cc1ccccc1,-29.0%,0.2%,19.7%,.,10µM*,8.5%
COc1cc(/C=C2/SC(=S)N(c3c(C)n(C)n(-c4ccccc4)c3=O)C2=O)ccc1O,?,44.7µM*,?,-13.4%,6.5%[12.7 µM],-7.2%
O=C(c1ccccc1)[C@@H]1[C@@H](C(=O)c2ccc(F)cc2)[C@@]2(C(=O)Nc3ccccc32)[C@H]2c3ccccc3C=CN12,-30.5%,-35.7%,23.3%,-17.4%,12.6µM*,-8.1%
CCCOc1ccc(C(=O)CCNC(Cc2c[nH]c3ccccc23)C(=O)O)cc1 (centres undefined),-7.7%,-20.0%,44.5%,?,7.94µM*,.
S=c1[nH]nc(CN2CCCCC2)n1-c1ccc(Cl)cc1,5.4%,-22.3%,32.0%,14.3%,17.8µM*,.
Cc1nn(-c2ccccn2)c2c1C(c1ccsc1)C1=C(CCCC1=O)N2 (centres undefined),-23.8%,-36.2%,16.5%,6.1%,?,.
O=c1ccc2ccc(O)c(O)c2o1,.,.,.,.,0.844µM*,.
CCOC(=O)CC(NCc1ccc(OC)c(OCC)c1)c1ccc(C)cc1 (centres undefined),56.2µM*,-15.5%,3.9%,1.1%,-14.1%[12.7 µM],4.4%
CCN(CC)C(=S)Sc1c(-c2ccccc2)c2cc(Cl)ccc2[nH]c1=O,?,?,-20.4%,15.8µM*,-38.7%[12.7 µM],.
CN(C)CCNC(=O)c1ccc(Cn2c(=O)c3cccn3c3cccnc32)cc1,-13.6%,-5.6%,58.5%,.,-8.0%[59 µM],.
C=C1CCC(O)C/C1=C/C=C1\CCC[C@@]2(C)C(C(C)/C=C/C(C)C(C)C)CC[C@@H]12 (some centres undefined),.,.,.,18.9%,-27.0%[2.33 µM],.
Cc1ccc(-c2nnc(-c3ccccc3)c(-c3ccccc3)n2)cc1,-9.9%,-14.2%,34.5%,-26.5%,?,-5.8%
C/C(CCN1CCCc2nc(C)c(C)cc21)=N\OC[C@@H](O)COCc1ccco1,.,.,.,13.2%,.,.
COc1cc(-c2cc(OC)c3c(C)oc(C)c3c(=O)c2)ccc1OC(=O)c1ccccc1Cl,?,?,27.2%,.,?,.
CC(C)N1C(=O)CC(Nc2ccc(N3CCOCC3)cc2)C1=O (centres undefined),-27.0%,-6.3%,2.1%,6.4%,?,.
CC1CCCC(C)N1/N=C/c1cc(Br)c(O)c(Br)c1 (centres undefined),.,-23.4%,.,56.2µM*,5.62µM*,1.4%
O=C(/C=C/NNC(=O)c1ccccc1)c1ccc(Br)cc1,-26.4%,?,21.8%,4.9%,-40.9%,.
SMILES,JMJD2A Tudor inh,BAZ2B inh,HP1b binding inh,Sfp inh,G9a inh,L3MBTL1 block
Cc1ccc(C)c(OCCC(=O)Nc2ccccc2C(=O)NC2CC2)c1,-2.8%,.,27.9%[57 µM],.,.,6.4%
COc1cc(-c2n[nH]c(=S)n2-c2cc(C(F)(F)F)ccc2Cl)cc(OC)c1OC,-15.2%,-33.1%,28.7%,9.8%,?,4.9%
Cc1ccc(C(NC(=O)N2CCCC2)C(Cl)Cl)cc1F (centres undefined),-11.7%,-6.1%,33.9%,-26.6%,35.5µM*,18.3%
O=C(COc1ccccc1)NC(=S)Nc1cccc2cc(O)ccc12,-28.5%,-38.3%,31.1%,20.0%,-12.4%,.
Cc1cc(-c2ccco2)c(C#N)c2nc3ccccc3n12,-6.3%[57.1 µM],-26.7%,48.7%,50.1µM*,12.6µM*,-24.5%
Cc1ccc(C(=O)CSc2nc3cccnc3n2C)cc1,-14.5%,-1.2%,2.2%,-12.9%,?,0.6%
Cc1cccc(NC(=O)CN2C(=O)S/C(=C\c3ccc(-c4cccc(C(=O)O)c4C)o3)C2=O)c1,79.4µM*,?,?,-16.7%,12.6µM*,.
O=C(CN1CCCCCCC1)N/N=C/c1ccccc1F,70.8µM*,56.2µM*,-3.0%,-6.6%,12.6µM*,-11.9%
CCOc1cc(CN2CCN(c3ccc(C(C)=O)cc3)CC2)ccc1OC,1.41µM*,56.2µM*,?,79.4µM*,31.6µM*,-0.8%
CCOc1ccc(CC(=O)C2C(=O)CC(C)(C)CC2=O)cc1OCC,17.8µM*,?,54.9%,?,10µM*,5.3%
COc1ccc(NC(=O)Cn2nc(C)c3c(C)n(-c4ccccc4)nc3c2=O)cc1OC,-9.3%,-30.0%,37.6%,.,?,.
Cc1ccc(NC(=S)NCC23C=CC(O2)C2C(=O)N(c4ccc(C)cc4)C(=O)C23)cc1 (centres undefined),89.1µM*,-26.7%,?,35.5µM*,7.94µM*,-2.0%
C=CCSC(=C(C#N)C#N)c1cc2c([nH]1)CCCC2,50.1µM*,50.1µM*,?,-19.5%,-47.9%[12.7 µM],.
Cc1ccc(NC(=O)COC(=O)CCC(=O)c2ccc(C(C)(C)C)cc2)c([N+](=O)[O-])c1,?,?,?,-7.9%,11.2µM*,-8.3%
O=c1c2cc([N+](=O)[O-])cc([N+](=O)[O-])c2[nH]n1-c1ccccc1,35.5µM*,39.8µM*,35.5µM*,-18.5%,28.2µM*,.
CC(=O)NS(=O)(=O)c1ccc(NC(=O)c2ccc3c(c2)OCO3)cc1,-6.2%,3.4%,20.5%,22.5%,26.2%[59 µM],9.4%
COC(=O)[C@]1(C)N[C@H](CN(C)S(=O)(=O)c2ccc(C)cc2)[C@@H]2C(=O)N(C)C(=O)[C@@H]21,79.4µM*,.,20.1%,.,.,8.1%
CC(=O)Nc1ccc(SCCN2CC[C@@H](C(C)(C)C)CCC2=O)cc1,-5.0%,2.4%,33.5%,.,23.5%[2.33 µM],8.6%
Cc1ccc(CN(Cc2ccco2)C(=O)c2ccc(Cl)cc2)o1,?,-14.9%,-18.5%,.,-25.5%[59 µM],.
COc1cc2c(C#N)c(N3CCc4ccccc4C3)nc(N)c2c(N)n1,4.47µM*,?,-21.2%,35.5µM*,-3.0%[12.7 µM],-19.4%
